Data as given in PubChem BioAssay.
Active and inactive are the calls of the source.

Key:
[1] = small molecules captured by biotinylated probe aFSTL3 – biochemical, small-molecule microarray, fluorescence 635/667, stem cell growth factor project, primary screen (AID 1064); details: higher = more signal;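 also: measures binding of the biotinylated anti-FSTL3 antibody to printed compounds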
[2] = binders from COS7 lysate, DM2A8 probe, primary screen, torsin A project, cell lysate, small-molecule microarray, fluorescence 635/667 (AID 1065); details: higher = more signal, COS7 lysate expressing mutant human TOR1A
[3] = small molecules captured by biotinylated probe aFGF2 – biochemical, small-molecule microarray, fluorescence 635/667, stem cell growth factor project, primary screen (AID 1067); details: higher = more signal;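 also: measures binding of biotinylated aFGF2 protein to printed compounds on slides; z-score merges feature fluorescence and signal-to-noise across triplicate slides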
[4] = small molecules captured by biotinylated probe aFGF10 – biochemical, small-molecule microarray, fluorescence 635/667, stem cell growth factor project, primary screen (AID 1071); details: higher = more signal;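 also: score merges 667 nm spot intensity and signal to noise from triplicate slides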
[5] = target: Neurogenic locus notch homolog protein 2 (Homo sapiens) (UniProt Q04721); test: small molecules binding Notch2 protein – biochemical, small-molecule microarray, 635 nm fluorescence, stem cell growth factors, primary screen (AID 1073); details: higher = more signal
[6] = target: Pro-neuregulin-1, membrane-bound isoform (Homo sapiens) (UniProt Q02297); test: small molecules binding neuregulin-1 protein – biochemical, small-molecule microarray, fluorescence 635/667, psychiatric disease protein project, primary screen (AID 1075); details: NRG1 binding, 635 nm fluorescence, higher = more signal;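 also: score combines 667 nm spot fluorescence with signal to noise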
[7] = test system: Neuregulin-1 EGF-like domain; test: small molecules binding NRG1 EGF domain – biochemical, small-molecule microarray, 635 nm fluorescence, primary screen (AID 1081); details: higher = more signal;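 also: binding of the protein to compounds printed on small-molecule microarray slides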
[8] = FRG1 expression reporter modulators in myotubes – cell-based, C2C12 myotubes, firefly/Renilla luciferase, luminescence, FRG1 inhibition for FSHD, primary screen (AID 1084); details: FRG1 promoter luciferase, higher = more signal, called active from +8 up or from −8 down
[9] = small molecules captured by biotinylated probe aFST – biochemical, small-molecule microarray, fluorescence 635/667, stem cell growth factor project, primary screen (AID 1086); details: higher = more signal;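 also: score merges 667 nm fluorescence with signal-to-noise of each printed compound spot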
[10] = binders of probe aHhip on microarray, primary screen, stem cell growth factor project, biochemical, small-molecule microarray, fluorescence 635/667 (AID 1087); details: higher = more signal;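 also: score merges spot fluorescence at 667nm with spot signal to noise ratio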
[11] = test system: PRMT1 (protein arginine N-methyltransferase 1); test: small molecules binding arginine methyltransferase PRMT1 – biochemical, small-molecule microarray, 635 nm fluorescence, primary screen (AID 1088); details: higher = more signal;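 also: binding of Prmt1 protein to compounds spotted on small-molecule microarray slides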
[12] = growth effects on S. cerevisiae YJM789 – YJM789 clinical isolate, OD600, 24 h, basal, primary screen (AID 1089); details: higher = more signal, called active from +8 up or from −8 down;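 also: growth of clinical yeast isolate S. cerevisiae YJM 789 seeded 1000 cells per well; test concentration not given here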
[13] = S. pombe growth modifiers, basal conditions – strain 972, OD600, 24 h, no modulator, primary screen (AID 1090);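 also: basal condition with compound alone and no growth modifier present; test concentration not given here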; details: S. pombe 972 growth, higher = more signal, called active from +8 up or from −8 down
[14] = budding yeast growth modifiers under rapamycin – strain BY4716, OD600, 96 h, primary screen (AID 1091); also: test concentration not given here; details: S. cerevisiae BY4716 + rapamycin, higher = more signal, called active from +8 up or from −8 down
[15] = target: Torsin-1A-interacting protein 2 (Homo sapiens) (UniProt Q8NFQ8); test: small molecules binding lysate-expressed LULL1 – cell lysate, human LULL1 lysate, 635/667 nm fluorescence, primary screen (AID 1092); details: small-molecule microarray, hLULL1 lysate binding, 635 nm fluorescence; higher = more signal;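 also: probe is lysate of COS7 cells overexpressing human LULL1; score merges per-feature 667 nm fluorescence with signal-to-noise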
[16] = optical density change of DRC41 E. coli – strain DRC41, OD650, 24 h, E. coli filamentation project, primary screen (AID 1093);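 also: MC1000 strain lacking acrAB efflux and sulA so SOS filamentation is blocked; test concentration not given here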; details: E. coli DRC41 growth, higher = more signal, called active from +8 up or from −8 down
[17] = probe aLefty2 binding to arrayed compounds – biochemical, biotinylated probe, 635/667 nm fluorescence, primary screen (AID 1094); details: small-molecule microarray, higher = more signal;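 also: score merges spot fluorescence near 667 nm with spot signal-to-noise ratio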
[18] = test system: Noggin (protein binding on small-molecule microarray); test: small molecules binding Noggin protein – biochemical, 635/667 nm fluorescence, primary screen (AID 1095); details: 635 nm fluorescence, higher = more signal;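 also: score merges 667 nm feature fluorescence with signal to noise over triplicate slides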
[19] = target: Neurogenic locus notch homolog protein 3 (Homo sapiens) (UniProt Q9UM47); test: small molecules binding NOTCH3 protein – biochemical, 635/667 nm fluorescence, primary screen (AID 1096); details: small-molecule microarray, 635 nm fluorescence, higher = more signal
[20] = probe aEGFR binding to arrayed compounds – biochemical, biotinylated probe, 635/667 nm fluorescence, primary screen (AID 1097); details: small-molecule microarray, higher = more signal;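 also: probe is a biotinylated anti-EGFR antibody binding compounds printed on slides; score combines fluorescence near 667 nm and signal to noise of each spot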

Torsin-1A-interacting protein 2 (Homo sapiens), sequence (Q8NFQ8 whole entry, looked up): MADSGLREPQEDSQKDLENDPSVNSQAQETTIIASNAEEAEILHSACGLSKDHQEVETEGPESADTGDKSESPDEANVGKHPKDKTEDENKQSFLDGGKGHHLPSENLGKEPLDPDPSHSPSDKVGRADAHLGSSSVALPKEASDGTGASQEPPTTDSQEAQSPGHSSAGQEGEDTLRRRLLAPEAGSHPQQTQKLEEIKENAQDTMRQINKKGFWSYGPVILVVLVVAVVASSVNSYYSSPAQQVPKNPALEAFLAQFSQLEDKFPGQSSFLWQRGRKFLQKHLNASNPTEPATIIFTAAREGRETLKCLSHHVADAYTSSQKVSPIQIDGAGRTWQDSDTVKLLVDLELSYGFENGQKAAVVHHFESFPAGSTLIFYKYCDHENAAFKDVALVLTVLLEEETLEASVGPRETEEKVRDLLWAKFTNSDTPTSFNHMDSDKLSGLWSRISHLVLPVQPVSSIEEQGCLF
Neurogenic locus notch homolog protein 3 (Homo sapiens), sequence (Q9UM47 whole entry, looked up): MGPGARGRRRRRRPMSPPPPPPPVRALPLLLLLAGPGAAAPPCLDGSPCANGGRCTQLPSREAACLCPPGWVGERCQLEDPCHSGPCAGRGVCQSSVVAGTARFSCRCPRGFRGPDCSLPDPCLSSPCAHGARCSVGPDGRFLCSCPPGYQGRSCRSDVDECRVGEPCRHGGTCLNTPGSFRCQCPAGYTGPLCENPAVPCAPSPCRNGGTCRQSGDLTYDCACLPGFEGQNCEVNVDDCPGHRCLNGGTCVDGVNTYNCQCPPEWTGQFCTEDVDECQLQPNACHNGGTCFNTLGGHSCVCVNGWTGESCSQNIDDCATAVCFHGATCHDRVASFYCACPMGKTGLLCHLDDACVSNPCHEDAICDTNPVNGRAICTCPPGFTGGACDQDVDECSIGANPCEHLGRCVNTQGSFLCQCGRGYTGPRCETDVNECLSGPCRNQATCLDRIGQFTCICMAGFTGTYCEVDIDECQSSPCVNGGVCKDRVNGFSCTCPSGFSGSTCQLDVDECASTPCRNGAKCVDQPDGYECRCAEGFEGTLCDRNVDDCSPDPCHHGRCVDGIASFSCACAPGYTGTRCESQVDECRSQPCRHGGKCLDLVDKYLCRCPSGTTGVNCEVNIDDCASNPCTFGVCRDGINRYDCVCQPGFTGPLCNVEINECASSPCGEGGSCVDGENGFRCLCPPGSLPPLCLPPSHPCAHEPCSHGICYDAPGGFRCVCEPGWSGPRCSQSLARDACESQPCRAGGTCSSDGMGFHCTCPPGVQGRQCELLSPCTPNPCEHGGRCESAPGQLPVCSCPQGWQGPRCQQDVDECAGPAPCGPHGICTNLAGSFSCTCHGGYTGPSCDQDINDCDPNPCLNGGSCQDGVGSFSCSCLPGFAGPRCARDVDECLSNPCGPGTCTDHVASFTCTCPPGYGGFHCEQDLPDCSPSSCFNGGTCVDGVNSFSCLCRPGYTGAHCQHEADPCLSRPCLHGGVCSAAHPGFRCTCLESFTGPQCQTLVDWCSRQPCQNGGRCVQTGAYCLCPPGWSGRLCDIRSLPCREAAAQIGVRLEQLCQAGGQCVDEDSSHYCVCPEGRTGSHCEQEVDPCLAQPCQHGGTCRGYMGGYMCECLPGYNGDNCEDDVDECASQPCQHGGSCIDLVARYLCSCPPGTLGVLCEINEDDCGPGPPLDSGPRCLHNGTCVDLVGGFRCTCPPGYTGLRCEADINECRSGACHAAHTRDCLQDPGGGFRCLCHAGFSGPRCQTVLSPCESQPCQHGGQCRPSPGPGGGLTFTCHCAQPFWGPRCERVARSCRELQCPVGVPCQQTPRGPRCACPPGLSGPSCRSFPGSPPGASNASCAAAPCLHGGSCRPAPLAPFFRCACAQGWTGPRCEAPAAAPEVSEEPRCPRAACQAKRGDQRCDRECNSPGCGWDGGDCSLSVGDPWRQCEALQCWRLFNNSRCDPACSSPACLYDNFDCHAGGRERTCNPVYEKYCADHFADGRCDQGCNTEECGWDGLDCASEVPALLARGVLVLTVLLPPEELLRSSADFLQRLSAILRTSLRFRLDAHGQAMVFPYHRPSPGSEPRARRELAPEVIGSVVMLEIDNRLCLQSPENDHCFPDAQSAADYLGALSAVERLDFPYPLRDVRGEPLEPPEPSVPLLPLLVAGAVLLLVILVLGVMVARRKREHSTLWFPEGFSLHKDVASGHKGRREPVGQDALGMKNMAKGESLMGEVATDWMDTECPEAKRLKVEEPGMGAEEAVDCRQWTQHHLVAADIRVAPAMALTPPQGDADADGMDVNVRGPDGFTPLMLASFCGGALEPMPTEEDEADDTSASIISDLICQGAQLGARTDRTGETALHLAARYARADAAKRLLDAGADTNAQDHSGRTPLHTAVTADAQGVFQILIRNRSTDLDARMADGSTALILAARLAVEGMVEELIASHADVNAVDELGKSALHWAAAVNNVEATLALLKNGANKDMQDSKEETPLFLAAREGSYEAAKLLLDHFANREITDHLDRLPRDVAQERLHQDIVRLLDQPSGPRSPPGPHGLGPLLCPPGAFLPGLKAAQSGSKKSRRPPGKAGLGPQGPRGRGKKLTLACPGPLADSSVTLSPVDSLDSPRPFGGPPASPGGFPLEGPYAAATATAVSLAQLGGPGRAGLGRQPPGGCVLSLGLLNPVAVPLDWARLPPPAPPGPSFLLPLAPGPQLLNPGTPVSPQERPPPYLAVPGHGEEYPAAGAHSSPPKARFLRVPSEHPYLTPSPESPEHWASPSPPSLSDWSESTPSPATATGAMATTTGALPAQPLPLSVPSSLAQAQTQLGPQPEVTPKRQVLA
Pro-neuregulin-1, membrane-bound isoform (Homo sapiens), sequence (Q02297 whole entry, looked up, the tested form may be a part, canonical isoform): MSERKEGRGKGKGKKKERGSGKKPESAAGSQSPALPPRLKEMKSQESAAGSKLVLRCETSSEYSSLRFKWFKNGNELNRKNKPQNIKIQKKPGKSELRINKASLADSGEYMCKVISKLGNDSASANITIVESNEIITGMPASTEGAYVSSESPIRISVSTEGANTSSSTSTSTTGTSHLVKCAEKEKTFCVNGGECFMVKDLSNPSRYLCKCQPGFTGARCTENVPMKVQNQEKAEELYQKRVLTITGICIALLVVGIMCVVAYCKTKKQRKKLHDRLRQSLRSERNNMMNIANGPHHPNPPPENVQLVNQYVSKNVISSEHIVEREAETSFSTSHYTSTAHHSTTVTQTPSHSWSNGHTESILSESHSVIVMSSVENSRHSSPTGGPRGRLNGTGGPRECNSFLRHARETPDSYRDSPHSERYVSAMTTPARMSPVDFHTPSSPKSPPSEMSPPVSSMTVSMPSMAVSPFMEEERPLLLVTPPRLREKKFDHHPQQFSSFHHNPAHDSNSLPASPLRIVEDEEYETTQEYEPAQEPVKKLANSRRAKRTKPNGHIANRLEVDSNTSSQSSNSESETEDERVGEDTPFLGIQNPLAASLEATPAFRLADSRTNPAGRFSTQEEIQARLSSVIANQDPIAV

Compound	composite z-score [1]	composite z-score [2]	composite z-score [3]	composite z-score [4]	composite z-score [5]	composite z-score [6]	composite z-score [7]	z-score [8]	composite z-score [9]	composite z-score [10]	composite z-score [11]	z-score [12]	z-score [13]	z-score [14]	composite z-score [15]	z-score [16]	composite z-score [17]	composite z-score [18]	composite z-score [19]	composite z-score [20]
COCC(=C=CC[C@H](O)c1cccc(OCCO)c1)CCO	-0.44	-0.625	-0.0347	0.242	-0.137	1.12	0.711	1.02 (inactive)	0.235	-0.0645	1.47	-0.45 (inactive)	-0.19 (inactive)	-0.55 (inactive)	2.12	0.0234 (inactive)	-0.185	0.69	0.898	-0.112
CCCCN1CC=CC23O[C@@H]4/C=C\CCCOC(=O)C4[C@H]2C(=O)N(CCCCCO)[C@@H]3C1=O (stereo not given in full)	0.485	-0.465	-0.0985	-0.0739	-0.901	-1.18	1.26	0.368 (inactive)	-0.804	-0.249	-1.13	-0.669 (inactive)	-0.392 (inactive)	-0.8 (inactive)	-0.42	-0.769 (inactive)	-0.188	-1.16	-1.02	-0.324
CCN(CC)c1ccc(N2CC=CC34O[C@@H]5/C=C\CCC(C)OC(=O)C5[C@H]3C(=O)N(CCCCCO)[C@@H]4C2=O)cc1 (stereo not given in full)	-0.129	-0.474	-0.103	-0.497	-1.45	-0.551	-0.506	0.376 (inactive)	-0.284	-0.37	-0.895	0.026 (inactive)	-1.42 (inactive)	-0.399 (inactive)	-1.3	-0.374 (inactive)	-0.283	-0.663	-0.134	-0.238
COC(=O)[C@H](Cc1ccccc1)N[C@H](/C=C/C1CC1)[C@@H](O)Cc1ccccc1	0.128	0.1	-0.202	-0.471	-0.567	-0.0373	-0.626	-1.72 (inactive)	-0.474	-0.132	-0.108	-1.56 (inactive)	-5.75 (inactive)	-0.751 (inactive)	-0.316	1.04 (inactive)	-0.279	0.195	-0.469	-0.178
C=CCOC(=O)[C@H]1[C@@H]2C(=O)O[C@@H](c3ccccc3)[C@@H](c3ccccc3)N2[C@@H](c2ccc(OCCOC(=O)[C@H]3C[C@H]4C(=O)N[C@@H](CCCCN(C)C)C(=O)N4[C@H]3c3cccc(OCCO)c3)cc2)[C@]12C(=O)Nc1ccc(I)cc12	-0.756	0.67	-0.0659	0.527	0.914	0.605	1.3	0.0721 (inactive)	0.405	-0.179	1.54	1.71 (inactive)	-1.05 (inactive)	1.71 (inactive)	2.84	-1.36 (inactive)	-0.129	1.67	1.06	-0.15
C=C(/C(=C/C[C@H](OC(=O)c1ccncc1)c1ccc(OCCO)cc1)c1cc(C(=O)OC)ccc1OC)C(C)C	-0.0836	0.362	-0.134	0.607	-0.478	0.892	0.781	6.19 (inactive)	0.87	-0.0994	1.03	0.236 (inactive)	-1.26 (inactive)	-0.359 (inactive)	1.73	1.09 (inactive)	-0.072	0.609	0.381	0.122
CC(=O)NCCCC[C@@H]1NC(=O)[C@H]2C[C@@H](C(=O)O)[C@@H](c3ccc(O)cc3)N2C1=O	-0.0025	0.843	-0.0135	0.607	1.23	1.1	1.3	-0.316 (inactive)	0.904	0.213	1.55	2.13 (inactive)	-2.62 (inactive)	2.72 (inactive)	2.84	-0.817 (inactive)	0.14	1.67	1.04	0.138
[N-]=[N+]=NCc1ccccc1[C@@H]1OC(c2ccc(OCCCO)cc2)=N[C@]1(CCS(=O)(=O)c1ccccc1)C(=O)N1CCCCC1	0.0217	-0.267	0.0714	0.398	1.66	2.13	1.28	-0.0344 (inactive)	1.69	-0.26	1.56	-0.238 (inactive)	0.454 (inactive)	1.44 (inactive)	2.94	0.622 (inactive)	0.0563	0.36	1.02	0.208
C=CCC(OC(C)=O)[C@@H]1[C@@H](N(Cc2ccc(-c3cccc(C(F)(F)F)c3)o2)C(=O)c2cccc3ccccc23)c2cc(OCCCO)ccc2N1C(=O)Cc1ccc2ccccc2c1 (stereo not given in full)	-0.0817	-0.261	-0.152	0.2	-0.35	0.376	0.109	0.3 (inactive)	0.214	-0.199	0.263	0.1 (inactive)	-0.463 (inactive)	0.133 (inactive)	0.878	-0.57 (inactive)	-0.106	0.01	0.0384	-0.146
C=CCN1C(=O)[C@]2(O[C@H](CCO)[C@@H]([Si](C)(C)c3ccc(OC)cc3)[C@@H]2C)c2cc(N(C=O)c3ccccc3)ccc21	0.0147	0.109	-0.0583	0.26	0.425	0.495	0.903	-2.69 (inactive)	0.359	0.0021	1.47	1.28 (inactive)	0.859 (inactive)	36.9 (active)	1.19	1.03 (inactive)	-0.121	-0.0888	0.649	-0.0947
